{"source": "PubChem BioAssay", "data": [{"tested_on": "XIP peptide (Xip251-270)", "assay": "small-molecule binders of XIP peptide, primary screen, biochemical, small-molecule microarray, fluorescence 635/667 nm, 0.5 µg/mL protein (AID 1183)", "details": "small-molecule microarray binding, fluorescence 635 nm; higher = more signal", "values": [{"molecule": "O=C1C2C=CC(C(O)c3ccc(-c4ccccc4)s3)N(Nc3ccccc3F)C2C(=O)N1c1ccccc1", "note": "(stereo not drawn)", "composite z-score": 0.734}, {"molecule": "C=CC[C@@]1(C(=O)OC)N=C(c2ccc(OCCCO)cc2)O[C@@H]1c1ccccc1CN=[N+]=[N-]", "composite z-score": 0.611}, {"molecule": "O=C1C2C=CC(C(O)C3CC=CCC3)N(n3cnnc3)C2C(=O)N1Cc1ccccc1", "note": "(stereo not drawn)", "composite z-score": -0.0517}, {"molecule": "CN(C)CCCC[C@@H]1NC(=O)[C@@H]2C[C@H](C(=O)NCCCCCN)[C@H](c3ccc(O)cc3)N2C1=O", "composite z-score": 0.433}, {"molecule": "CCOC(=O)C1=C[C@@H](C(C)(C)C)N(S(=O)(=O)c2ccc(C)cc2)[C@H]1c1ccc(Cl)c(Cl)c1", "composite z-score": 0.762}, {"molecule": "C=CCN1C(=O)[C@@]2(O[C@@H](CCO)[C@H]([Si](C)(C)c3ccc(OC)cc3)[C@H]2C)c2cc(NC(C)=O)ccc21", "composite z-score": 0.258}, {"molecule": "CCN(CC)c1ccc(N2CC=CC34O[C@@H]5/C=C\\CCC(C)OC(=O)C5[C@H]3C(=O)N(CCCCCCO)[C@@H]4C2=O)cc1", "note": "(stereo partly drawn)", "composite z-score": -0.0479}, {"molecule": "[N-]=[N+]=NCc1ccccc1C[C@]1(C(N)=O)N=C(c2ccc(OCCCO)cc2)O[C@H]1c1ccccc1N=[N+]=[N-]", "composite z-score": 0.664}, {"molecule": "COCCOC(=O)N1C(=O)[C@@]2(c3cc(C#CC4=CCCCC4)ccc31)[C@H](C(=O)N1CCN(c3ncccn3)CC1)[C@H]1C(=O)O[C@H](c3ccccc3)[C@H](c3ccccc3)N1[C@@H]2c1ccc(OCCO)cc1", "composite z-score": 0.463}, {"molecule": "Cc1ccc(S[C@]2(C(=O)NCC(C)C)CC(=O)N(Cc3ccccc3)[C@@H]2c2ccc(CO)cc2)cc1", "composite z-score": 0.404}, {"molecule": "O=C1c2ccccc2[C@](Cc2ccccc2I)(C(=O)O)[C@H](c2ccc(CO)cc2)N1Cc1ccccc1C(F)(F)F", "composite z-score": 0.506}, {"molecule": "C=C(C)[C@@H]1CC=C(C(O)C2C=CC3C(=O)N(Cc4ccccc4)C(=O)C3N2n2cnnc2)CC1", "note": "(stereo partly drawn)", "composite z-score": 0.3}, {"molecule": "C=CCNC(=O)[C@@H]1[C@H]2C(=O)O[C@H](c3ccccc3)[C@H](c3ccccc3)N2[C@H](c2ccccc2OCCO)[C@@]12C(=O)N(C(=O)OCCOC)c1ccc(C#CCC(C(=O)OC)C(=O)OC)cc12", "composite z-score": 0.878}, {"molecule": "CCCC[C@H]1OB(O)C[C@H]2C1=C(COc1ccccc1)C[C@H]1C(=O)N(Cc3ccccc3)C(=O)[C@H]12", "composite z-score": -0.0475}, {"molecule": "CC(C)C(O)C1C=CC2C(=O)N(C)C(=O)C2N1N1CCCCC1", "note": "(stereo not drawn)", "composite z-score": 0.855}, {"molecule": "CCN(CC)c1ccc(N2CC=CC34O[C@@H]5/C=C\\CCCOC(=O)C5[C@H]3C(=O)N(CCCO)[C@@H]4C2=O)cc1", "note": "(stereo partly drawn)", "composite z-score": 0.828}, {"molecule": "Cn1c2c(c3ccccc31)C(=O)C1NC2C=CC1(C)C(=O)OCc1ccccc1", "note": "(stereo not drawn)", "composite z-score": -0.416}, {"molecule": "CO[C@H]1O[C@H](CO)[C@@H](OC(=O)Nc2ccccc2-c2ccccc2)[C@H](OC(=O)Nc2ccccc2-c2ccccc2)[C@H]1OC(=O)Nc1ccccc1-c1ccccc1", "composite z-score": 0.861}, {"molecule": "O=c1cccc(-c2cccc3ccccc23)o1", "composite z-score": 0.454}, {"molecule": "O=C(NCC(O)CO)[C@@]1(Cc2ccccc2)COC(c2ccc(OCCCO)cc2)=N1", "note": "(stereo partly drawn)", "composite z-score": 0.464}, {"molecule": "O=C1O[C@H](c2ccccc2)[C@H](c2ccccc2)N2[C@H]1[C@@H](C(=O)NC[C@H](O)c1ccccc1)[C@]1(C(=O)Nc3ccc(C#CC4(O)CCCCCC4)cc31)[C@H]2c1ccccc1OCCO", "composite z-score": 0.814}, {"molecule": "CC(C)C(=C=CC[C@H](O)c1ccccc1OCCO)CCO", "composite z-score": 0.81}, {"molecule": "COC(=O)c1c2oc(c1C(=O)OC)C(=O)N[C@H](Cc1ccccc1)Cn1nncc1C1(CCCCC1)NC(=O)N[C@H](CO)CC2", "composite z-score": -0.0356}]}]}
